Experimental findings from article PMC4336329 (PLoS ONE, 2015) are described below.

Out of some 310,000 compounds screened, about 14,000 (4.5%) showed an effect of 50% or more. Effects have a minus sign here. The sample holds strong results, similar compounds and a random draw of the others, so the mix is not that of the screen.
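Also: peak tail current of the secondary pulse compared with the same well before compound.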

In the assay the target is human ether-à-go-go-related gene (hERG) potassium channel (human, UniProt Q12809). In words: primary screen, population patch clamp on CHO cells stably expressing hERG; higher = less effect of the substance.
Sequence of human ether-à-go-go-related gene (hERG) potassium channel (Q12809 whole entry, looked up): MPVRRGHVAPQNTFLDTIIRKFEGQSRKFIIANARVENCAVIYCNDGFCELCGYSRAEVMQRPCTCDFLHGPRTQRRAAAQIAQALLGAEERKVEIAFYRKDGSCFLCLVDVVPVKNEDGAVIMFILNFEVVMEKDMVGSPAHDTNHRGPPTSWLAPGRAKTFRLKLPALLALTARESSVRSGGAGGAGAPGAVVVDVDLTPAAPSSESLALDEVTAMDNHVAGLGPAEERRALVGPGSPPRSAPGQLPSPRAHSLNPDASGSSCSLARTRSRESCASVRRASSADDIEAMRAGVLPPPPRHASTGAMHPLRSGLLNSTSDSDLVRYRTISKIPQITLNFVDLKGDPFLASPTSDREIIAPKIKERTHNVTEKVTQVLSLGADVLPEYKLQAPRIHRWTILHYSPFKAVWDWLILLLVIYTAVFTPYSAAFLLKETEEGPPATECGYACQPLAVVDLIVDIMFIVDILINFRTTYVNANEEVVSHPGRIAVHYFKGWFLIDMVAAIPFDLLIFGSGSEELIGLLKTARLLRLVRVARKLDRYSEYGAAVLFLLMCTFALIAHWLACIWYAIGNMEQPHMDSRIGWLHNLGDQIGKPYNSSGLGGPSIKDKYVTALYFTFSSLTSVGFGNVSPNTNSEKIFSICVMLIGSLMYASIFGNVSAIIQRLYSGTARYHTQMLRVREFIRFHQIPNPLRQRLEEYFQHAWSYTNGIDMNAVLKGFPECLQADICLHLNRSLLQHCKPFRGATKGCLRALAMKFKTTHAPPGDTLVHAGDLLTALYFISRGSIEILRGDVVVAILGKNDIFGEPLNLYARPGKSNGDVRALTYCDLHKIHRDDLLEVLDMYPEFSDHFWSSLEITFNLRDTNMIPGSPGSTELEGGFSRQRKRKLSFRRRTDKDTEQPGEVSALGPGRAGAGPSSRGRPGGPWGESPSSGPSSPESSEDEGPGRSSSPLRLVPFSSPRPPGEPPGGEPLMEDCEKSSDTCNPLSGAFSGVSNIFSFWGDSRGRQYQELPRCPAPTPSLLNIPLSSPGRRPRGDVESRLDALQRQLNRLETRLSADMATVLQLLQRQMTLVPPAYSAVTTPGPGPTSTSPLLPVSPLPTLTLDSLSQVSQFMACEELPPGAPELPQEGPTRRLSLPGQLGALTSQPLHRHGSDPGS
Regarding `O=C(Nc1ccc2oc(-c3ccccc3Cl)nc2c1)c1cncc(Br)c1`, the “hERG current change (%, negative = inhibition) at 10uM” value turned out to be -8.01%.

In the case of `O=C(COc1ccccc1)NCC(=O)Nc1ccncc1`, the “hERG current change (%, negative = inhibition) at 10uM” value is listed as 1.26%.

Consider `Cc1ccc2c(c1)C1CN(C)CCC1N2C(=O)c1cccs1` (stereo not shown), for which the “hERG current change (%, negative = inhibition) at 10uM” value is on record as -22%.

Regarding `COc1ccc(/C=N/NC(=O)c2ccncc2)cc1CN1CCOCC1`, the “hERG current change (%, negative = inhibition) at 10uM” value was found to be 3.71%.

Turning to `COc1ccc(-c2nn(-c3ccccc3C)cc2CNCc2cccnc2)cc1F`, the “hERG current change (%, negative = inhibition) at 10uM” value is listed as -38.3%.

In the case of `O=C(NCC(c1ccco1)N1CCCC1)c1cc2cc(Cl)ccc2o1` (stereo not shown), the “hERG current change (%, negative = inhibition) at 10uM” value is on record as -67.7%.

`CC1(OC(=O)CCc2ccccc2)C(=O)C=C2C=C(c3ccc(C#N)cc3)N(CCN3CCOCC3)C=C2C1=O` (stereo not shown): the “hERG current change (%, negative = inhibition) at 10uM” value was determined as -49.9%.

Consider `CCCOC(=O)c1ccc(NC(=O)/C=C/c2cccs2)cc1`, for which the “hERG current change (%, negative = inhibition) at 10uM” value worked out at 0.453%.

With `COc1ccc(C(C(=O)NC2CCCC2)N(C(=O)c2snc(-c3ccc(F)cc3)c2N)c2ccc(F)cc2)cc1` (stereo not shown), the “hERG current change (%, negative = inhibition) at 10uM” value was 1.29%.

For `COc1ccc(N2C(=O)CC(N3CCN(c4ccccc4)CC3)C2=O)cc1` (stereo not shown), the “hERG current change (%, negative = inhibition) at 10uM” value is 8.93%.

With `CC(=O)c1cc(O)c2ccccc2c1O`, the “hERG current change (%, negative = inhibition) at 10uM” value is on record as -2.58%.

Regarding `O=C(O)c1cc(=O)c2cc(Cl)ccc2o1`, the “hERG current change (%, negative = inhibition) at 10uM” value came out at 17.3%.

`COc1ccc(S(=O)(=O)NCC2CCCN(Cc3cccc(C(C)=O)c3)C2)cc1` (stereo not shown): the “hERG current change (%, negative = inhibition) at 10uM” value is reported as -43.9%.

`COc1ccccc1CCNC(=O)C1CCC(=O)N(Cc2ccccc2OC)C1` (stereo not shown): the “hERG current change (%, negative = inhibition) at 10uM” value is given as -13.2%.

For the compound `CCCCn1c(N)c(N(CC)C(=O)c2cccc(OCc3ccccc3)c2)c(=O)[nH]c1=O`, the “hERG current change (%, negative = inhibition) at 10uM” value was -9.67%.

As for `CCOC(=O)c1ccc(OCCOc2ccccc2C)cc1`, the “hERG current change (%, negative = inhibition) at 10uM” value is recorded as 24%.

`CC(=O)NC12CC3CC(C1)CC(C(=O)Nc1nccs1)(C3)C2`: the “hERG current change (%, negative = inhibition) at 10uM” value is listed as 6.58%.

In the case of `CC(C)(C)NC(=O)NCCc1ccccc1`, the “hERG current change (%, negative = inhibition) at 10uM” value is given as 11%.

For the compound `CC1CCc2c(sc(NC(=O)c3ccccc3C(=O)O)c2C#N)C1` (stereo not shown), the “hERG current change (%, negative = inhibition) at 10uM” value is reported as -0.906%.

`O=C(O)C(=O)O.O=C(c1ccccc1)c1ccc(OCCOCCN2CCN(Cc3ccccc3)CC2)cc1`: the “hERG current change (%, negative = inhibition) at 10uM” value is -78.9%.

Turning to `CC1=NN(C(=O)c2ccc(Cn3cc(Br)c([N+](=O)[O-])n3)o2)C(O)(C(F)(F)F)C1` (stereo not shown), the “hERG current change (%, negative = inhibition) at 10uM” value is reported as -16.6%.

Take `CCOc1ccc(Nc2nc(NCCN3CCOCC3)nc(OC)n2)cc1`: the “hERG current change (%, negative = inhibition) at 10uM” value is listed as -63.8%.

Take `CNC(=O)CN1C(=O)c2cccc3cccc1c23`: the “hERG current change (%, negative = inhibition) at 10uM” value was 10.3%.

With `CN(CC(=O)Nc1ccc(C#N)cc1)CC(=O)Nc1ccc(N2CCOCC2)cc1`, the “hERG current change (%, negative = inhibition) at 10uM” value is listed as -56.3%.

On to `Cc1ccc(CC(=O)NC2CCN(Cc3ccccc3)CC2)cc1`, for which the “hERG current change (%, negative = inhibition) at 10uM” value was -12.7%.

In the case of `C/C(=N\N1CCN(Cc2ccc(Cl)cc2)CC1)c1ccc(F)cc1`, the “hERG current change (%, negative = inhibition) at 10uM” value is given as -51.6%.

With `Cc1ccc(C(=O)O/N=C(\c2ccccc2)c2cccnc2)cc1`, the “hERG current change (%, negative = inhibition) at 10uM” value is reported as -18.7%.

On to `Nc1nnnn1/N=C/c1ccccc1OCc1ccccc1`, for which the “hERG current change (%, negative = inhibition) at 10uM” value stood at 19%.

For `O=C(NCC1CCCN(Cc2cccc(C(F)(F)F)c2)C1)c1ccc(F)cc1` (stereo not shown), the “hERG current change (%, negative = inhibition) at 10uM” value was -58.2%.

As for `C=CCn1c(SCC(=O)Nc2ccccc2)nc2scc(-c3cccs3)c2c1=O`, the “hERG current change (%, negative = inhibition) at 10uM” value was 8.69%.

On to `Cc1ccc(Nc2cccc(C(F)(F)F)c2)nn1`, for which the “hERG current change (%, negative = inhibition) at 10uM” value was -0.351%.

As for `CC(=O)N1CCN(c2ccc(NC(=O)c3ccc(N4CCCC4)c([N+](=O)[O-])c3)cc2Cl)CC1`, the “hERG current change (%, negative = inhibition) at 10uM” value amounted to -12.4%.

For the compound `CSc1nc(N)n2nc(-c3ccc(Cl)cc3)cc2n1`, the “hERG current change (%, negative = inhibition) at 10uM” value is listed as 5.44%.

As for `Cl.OCCN(CCO)CC(O)COc1ccc2c(c1)OCO2` (stereo not shown), the “hERG current change (%, negative = inhibition) at 10uM” value is 2.18%.

`CCOC(=O)c1c(CN2CCN(CCO)CC2)n(-c2ccccc2)c2cc(Br)c(O)cc12`: the “hERG current change (%, negative = inhibition) at 10uM” value is given as -68.2%.

Turning to `O=S(=O)(c1ccc(SCc2ccc(Cl)cc2)nc1)N1CCCC1`, the “hERG current change (%, negative = inhibition) at 10uM” value is given as -8.21%.

On to `COc1ccc(-c2ccc(/C=N/N3C(=O)C4C5C=CC(C6CC56)C4C3=O)o2)c([N+](=O)[O-])c1` (stereo not shown), for which the “hERG current change (%, negative = inhibition) at 10uM” value is given as -58.9%.

`COc1ccc(-c2ccc(=O)n(Cc3cccc([N+](=O)[O-])c3)n2)cc1`: the “hERG current change (%, negative = inhibition) at 10uM” value is -21.2%.

As for `C[n+]1c2n(c3ccccc31)N=C(c1cc(C(C)(C)C)c(O)c(C(C)(C)C)c1)CS2.[Br-]`, the “hERG current change (%, negative = inhibition) at 10uM” value is -77.6%.

For `CCC(C)(C)NC(=O)CSc1nc(Cc2ccccc2)nc2ccccc12`, the “hERG current change (%, negative = inhibition) at 10uM” value turned out to be 11.5%.

Regarding `Cc1cc(Br)ccc1NC(=O)C1CCN(S(=O)(=O)c2cnc[nH]2)CC1`, the “hERG current change (%, negative = inhibition) at 10uM” value was found to be 8.88%.

Consider `CCC1(CC)NC(=O)N(CC(=O)OC(C)C(=O)Nc2ccc(Cl)cn2)C1=O` (stereo not shown), for which the “hERG current change (%, negative = inhibition) at 10uM” value is recorded as -51.7%.

For `Cc1nnc(C)n1N`, the “hERG current change (%, negative = inhibition) at 10uM” value was 12.1%.

As to `CCN(CC)CCNC(=O)c1c(C)oc2cc(Br)c(OC)cc12`, the “hERG current change (%, negative = inhibition) at 10uM” value is given as -32.1%.

For `O=C(CN(Cc1ccco1)C(=O)c1ccc(F)cc1F)Nc1ccccc1C(F)(F)F`, the “hERG current change (%, negative = inhibition) at 10uM” value is -21.5%.

As for `Cc1cccc(C)c1-n1nnnc1C(C)(C)N1CCN(N=O)CC1`, the “hERG current change (%, negative = inhibition) at 10uM” value came to 14.7%.

Turning to `O=C(COC(=O)Cc1ccccc1)Nc1ccc(SC(F)F)cc1`, the “hERG current change (%, negative = inhibition) at 10uM” value is given as 5.27%.

Consider `CCC(C)[C@H](NC(=O)OC(C)(C)C)C(=O)N/N=C/c1ccc2nccnc2c1` (stereo partly shown), for which the “hERG current change (%, negative = inhibition) at 10uM” value is -13.8%.

`COc1ccc(NS(=O)(=O)c2cccc3cccnc23)cc1OC`: the “hERG current change (%, negative = inhibition) at 10uM” value turned out to be 24.2%.

As for `COc1ccc(CNC(=O)C2CCN(S(=O)(=O)c3cccnc3)CC2)cc1`, the “hERG current change (%, negative = inhibition) at 10uM” value is listed as 12.9%.

For the compound `CSc1cccc(NC(=O)C2CCCN(S(=O)(=O)c3cccs3)C2)c1` (stereo not shown), the “hERG current change (%, negative = inhibition) at 10uM” value turned out to be 3.76%.

For `CC(C)(C)C(=O)N1CCN(c2ccc([N+](=O)[O-])c(NCc3cccnc3)c2)CC1`, the “hERG current change (%, negative = inhibition) at 10uM” value was -29.3%.

`CN1CCN(c2ccc(Cl)cc2NC(=O)/C=C/c2cccc(F)c2)CC1`: the “hERG current change (%, negative = inhibition) at 10uM” value is -69.9%.

As to `CCC1=Nc2cc(C(=O)NCCN3CCCC3)ccc2Sc2ccc(C)cc21`, the “hERG current change (%, negative = inhibition) at 10uM” value is on record as -29%.

Consider `Cc1cccc2nc(CSc3ccc(Cl)cc3)cn12`, for which the “hERG current change (%, negative = inhibition) at 10uM” value is reported as -74.3%.
